Test [1] is described as follows: hESC survival regulators, cell-based (AID 493140).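 Further: cells exposed to compounds for four days before counting.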 Particulars: human embryonic stem cell survival screen; stronger effect = higher value.
Test [2] is described as follows: liver-stage malaria parasite growth inhibition, primary screen, cell-based, HepG2, luciferase luminescence, HepG2 viability (AID 624349; in the data active means parasite load remaining mostly below about 12%, no sharp cut-off; inactive means mostly above about 10%;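 further: 100% = mean of DMSO negative control wells on the same plate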). Particulars: P. berghei liver stage in HepG2, luciferase luminescence, concentration not given here; parasite load remaining: stronger effect = lower value; viability: measured here: HepG2 viability without parasites.
A short description of test [3]: Cy5 fluorescence interference with SSB-bound oligo, artefact control for HCV NS3 helicase inhibitor project, biochemical, NIH Clinical Collection, E. coli SSB (AID 743268).
The subject of test [4] is Hepatitis C virus NS3 helicase. Description: HCV NS3 helicase inhibitors, primary screen, biochemical, fluorescence polarization, NIH Clinical Collection (AID 743270). Particulars: NS3 helicase binding to Cy5-dT15 DNA, stronger effect = higher value, concentration not given here. (In general: Polarisation of emitted light reports the rotation of a fluorescent probe.)
For test [5], the target named is 6-phosphogluconate dehydrogenase, decarboxylating (Homo sapiens) (UniProt P52209). Description: 6PGD enzyme inhibitors, primary screen, biochemical, human, recombinant enzyme, NADPH absorbance (AID 1159550;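 active means at least 20% inhibition of 6-phosphogluconate dehydrogenase activity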). Particulars: recombinant 6PGD, NADPH absorbance 341 nm; at 10 µM; stronger effect = higher value.
Test [6] in a line: SU-DIPG-VI glioma cell viability, MIPE4.0 library, CellTiter-Glo luminescence, qHTS (AID 1347066; cut-off not given, nearly all actives have AC50 up to about 30 µM;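 further: cells exposed to compound for 48 hours before readout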). Particulars: CellTiter-Glo ATP luminescence. For orientation: In ATP-based viability assays light output follows the ATP content of the culture.
The nature of test [7]: sensitizers of A549 cells to miR-34 induction, primary screen, imaging, A549 dox-inducible miR-34, nuclei and caspase counts (AID 1347080;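 active means compounds whose cell count with miR-34 switched on is under 0.7 times the count with it off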). Particulars: A549 miR-34 inducible, Hoechst nuclei count, 48 h.
Test [8] is described as follows: survival rescue of mitochondrial mutant cells in low glucose, primary screen, MELAS cybrids, Rieske KO mouse fibroblasts, CellTiter-Glo (AID 1508586;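 active means mean z-score across replicates of 1.96 or higher in either the MELAS or the Rieske mutant cell line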;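 further: z relative to plate mean and SD of compound and empty wells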).
Test [9] concerns the target NAD(+) hydrolase SARM1 (Homo sapiens) (UniProt Q6SZW1). Description: SARM1 TIR NADase inhibitors, cell lysate, NAD-Glo luminescence (AID 1508614;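 active means compound whose remaining NAD level is above about 45 nM, limit read from the data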). Particulars: SAM-TIR HEK293T lysate NADase, at 1 µM, stronger effect = higher value.
Test [10] addresses Mitogen-activated protein kinase 7 (Homo sapiens) (UniProt Q13164). Description: ERK5 transactivation activators in reporter cells, primary screen, cell-based, HTS (AID 1508626;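 active means luciferase signal above three times the same-plate solvent-only control wells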;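 further: luciferase driven by Gal4-ERK5 fusion binding five Gal4 sites before minimal TATA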). Particulars: HeLa Gal4-ERK5 transactivation, 18 h, at 5 µM, stronger effect = higher value.
The nature of test [11]: viability rescue of complex I mutant cybrids, primary screen, cell-based, galactose medium, ATP luminescence (AID 1645843;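 active means z-score of at least 1.8 in each of two replicates, scored against plate mean and spread of sample wells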;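 further: positive z means more ATP and so rescue of galactose-driven cybrid death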). Particulars: complex I mutant cybrid cells, 72 h, stronger effect = higher value.
The mark [12] stands for this setting: stronger effect = lower value, cell number ratio, induced over uninduced.
[13] abbreviates: measured here: relative caspase fold change +Dox/-Dox.
The mark [14] stands for this setting: measured here: total cells with miR-34 induction, stronger effect = lower value.
Where [15] appears, read: measured here: total cells without miR-34 induction.
The mark [16] stands for this setting: MELAS cybrid survival, CellTiter-Glo 48 h, stronger effect = higher value.
The mark [17] stands for this setting: Rieske KO mouse fibroblast survival, CellTiter-Glo 72 h.

Molecules are shown by their SMILES. Where “and” joins values, the source holds several entries; their conditions need not be identical. Identical values can stand only once. Results filed as inconclusive are left out. Calls of active or inactive are those of the source. Unless noted, how the calls were made is not given here.

A word on the viability: it is a read-out of living cells in per cent, often relative to untreated cells. The inhibition is the relative decrease from the control value, in per cent.

Sequence of NAD(+) hydrolase SARM1 (Homo sapiens) (Q6SZW1 whole entry, looked up, the tested form may be a part): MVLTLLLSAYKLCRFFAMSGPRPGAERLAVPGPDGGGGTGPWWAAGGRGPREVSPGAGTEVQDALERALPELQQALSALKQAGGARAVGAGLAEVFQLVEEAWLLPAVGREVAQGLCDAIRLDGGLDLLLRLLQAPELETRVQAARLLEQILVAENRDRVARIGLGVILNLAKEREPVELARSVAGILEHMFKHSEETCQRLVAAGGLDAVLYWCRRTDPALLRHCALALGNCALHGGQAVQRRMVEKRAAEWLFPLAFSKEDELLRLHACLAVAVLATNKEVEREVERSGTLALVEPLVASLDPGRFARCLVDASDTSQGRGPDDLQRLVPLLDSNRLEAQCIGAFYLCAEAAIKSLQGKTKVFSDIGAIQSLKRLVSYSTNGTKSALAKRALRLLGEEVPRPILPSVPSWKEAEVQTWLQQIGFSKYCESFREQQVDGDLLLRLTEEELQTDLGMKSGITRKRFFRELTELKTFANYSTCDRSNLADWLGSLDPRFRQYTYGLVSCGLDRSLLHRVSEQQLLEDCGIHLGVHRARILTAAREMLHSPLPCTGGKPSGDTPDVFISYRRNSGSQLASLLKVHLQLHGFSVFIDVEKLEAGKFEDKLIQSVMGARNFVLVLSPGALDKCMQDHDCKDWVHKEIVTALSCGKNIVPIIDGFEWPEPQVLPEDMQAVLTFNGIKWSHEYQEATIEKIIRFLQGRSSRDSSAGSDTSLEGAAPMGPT
Sequence of 6-phosphogluconate dehydrogenase, decarboxylating (Homo sapiens) (P52209 whole entry, looked up): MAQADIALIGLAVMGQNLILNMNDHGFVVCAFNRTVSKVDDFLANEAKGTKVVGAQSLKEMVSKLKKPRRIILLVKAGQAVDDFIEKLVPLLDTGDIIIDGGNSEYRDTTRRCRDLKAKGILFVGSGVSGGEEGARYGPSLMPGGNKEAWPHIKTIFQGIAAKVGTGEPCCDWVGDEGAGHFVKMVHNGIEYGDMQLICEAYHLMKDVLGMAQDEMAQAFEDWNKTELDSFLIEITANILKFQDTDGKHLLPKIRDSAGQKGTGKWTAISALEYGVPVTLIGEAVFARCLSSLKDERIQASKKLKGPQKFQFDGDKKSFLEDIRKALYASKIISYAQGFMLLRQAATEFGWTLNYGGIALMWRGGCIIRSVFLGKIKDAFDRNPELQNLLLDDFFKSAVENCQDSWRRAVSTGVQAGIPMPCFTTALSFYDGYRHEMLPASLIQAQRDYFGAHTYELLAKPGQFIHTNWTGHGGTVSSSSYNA
Sequence of Mitogen-activated protein kinase 7 (Homo sapiens) (Q13164 whole entry, looked up, the tested form may be a part): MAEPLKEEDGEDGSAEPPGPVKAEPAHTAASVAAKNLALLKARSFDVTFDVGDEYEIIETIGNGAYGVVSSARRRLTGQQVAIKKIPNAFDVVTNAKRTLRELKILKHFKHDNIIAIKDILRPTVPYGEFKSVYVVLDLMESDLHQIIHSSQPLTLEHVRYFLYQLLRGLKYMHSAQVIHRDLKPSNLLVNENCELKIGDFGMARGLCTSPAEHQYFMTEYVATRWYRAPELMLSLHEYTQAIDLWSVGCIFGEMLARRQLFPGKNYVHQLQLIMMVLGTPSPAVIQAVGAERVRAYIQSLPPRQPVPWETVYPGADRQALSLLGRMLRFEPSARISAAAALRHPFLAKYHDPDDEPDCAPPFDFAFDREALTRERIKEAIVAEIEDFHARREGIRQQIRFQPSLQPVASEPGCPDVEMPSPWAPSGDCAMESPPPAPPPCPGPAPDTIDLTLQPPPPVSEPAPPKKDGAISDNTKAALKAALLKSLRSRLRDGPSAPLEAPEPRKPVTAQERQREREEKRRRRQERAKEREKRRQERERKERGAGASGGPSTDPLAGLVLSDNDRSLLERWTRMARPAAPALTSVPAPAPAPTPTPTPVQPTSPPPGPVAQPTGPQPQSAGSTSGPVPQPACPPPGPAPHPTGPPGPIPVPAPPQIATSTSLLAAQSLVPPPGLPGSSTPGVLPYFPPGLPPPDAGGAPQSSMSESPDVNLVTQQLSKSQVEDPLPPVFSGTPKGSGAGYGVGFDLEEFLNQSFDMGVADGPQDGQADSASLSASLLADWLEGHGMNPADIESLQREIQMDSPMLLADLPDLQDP

On to `C[C@H](CCC(=O)O)[C@H]1CC[C@H]2[C@@H]3[C@@H](O)C[C@@H]4C[C@H](O)CC[C@]4(C)[C@H]3CC[C@]12C`, for which the survival in test [1] is 4.92 (inactive). The parasite load remaining in test [2] was 52.5% (inactive) and 128% (inactive). Besides, the viability in [2] was 109% and 101%. Moreover, the fluorescence ratio in [3] is 0.99 (inactive). Moreover, the inhibition in [4] is -1.36% (inactive); in test [5], -17.2% (inactive). In addition, the call in test [6] was inactive. For the same compound, the fold change was 1 (inactive) and 0.854 (inactive) in test [7] (setting [12]); 1.43 and 1.31 in test [7] (setting [13]). Also, the cell count in test [7] (setting [14]) was 10300 and 8440; in test [7] (setting [15]), 10300 and 9880. Moreover, the z-score in test [8] (setting [16]) was -0.323 (inactive); in test [8] (setting [17]) it was -0.919; in [11], -0.425 (inactive). For the same compound, the remaining NAD in test [9] was 10 nM (inactive). In addition, the luciferase signal in test [10] is 36 AU (inactive).

`CCN1CCN(C(=O)N[C@@H](C(=O)N[C@@H]2C(=O)N3[C@@H]2SC(C)(C)[C@@H]3C(=O)O)c2ccccc2)C(=O)C1=O`: in test [1], the survival was 1.83 (inactive). The parasite load remaining in test [2] was 50.1% (inactive) and 75.4% (inactive) and 36.6% (inactive). The viability in test [2] is 89.8% and 93.5% and 71.5%. Besides, the fluorescence ratio in [3] was 0.99 (inactive). Further, the inhibition in [4] is -3.18% (inactive); in test [5], 12.4% (inactive). For the same compound, the fold change in test [7] (setting [12]) was 0.928 (inactive) and 0.85 (inactive) and 0.888 (inactive); in test [7] (setting [13]) it was 2.92 and 0.912 and 1.53. Also, the cell count in test [7] (setting [14]) is 10600 and 8860 and 9900; in test [7] (setting [15]), 11400 and 10400 and 11200. In addition, the z-score in [8] (setting [16]) is 0.757 (inactive) and -0.0978 (inactive); in test [8] (setting [17]), 0.573 and 0.405; in test [11] it was 0.5 (inactive) and 0.93 (inactive). For the same compound, the remaining NAD in test [9] is 10 nM (inactive). The luciferase signal in test [10] is 72 AU (inactive).

In the case of `CC(=O)OCC(=O)[C@@]1(O)CC[C@H]2[C@@H]3CCC4=CC(=O)CC[C@]4(C)[C@H]3[C@@H](O)C[C@@]21C`, the parasite load remaining in [2] is 82.4% (inactive) and 26% (inactive). The viability in test [2] was 130% and 68%. Also, the fluorescence ratio in test [3] was 0.96 (inactive). For the same compound, the inhibition in test [4] is -0.45% (inactive); in test [5] it was 8.37% (inactive). For the same compound, the fold change in test [7] (setting [12]) is 0.933 (inactive) and 0.77 (inactive); in test [7] (setting [13]), 0.523 and 1.29. Moreover, the cell count in test [7] (setting [14]) is 7330 and 6560; in test [7] (setting [15]), 7860 and 8520. Moreover, the z-score in test [8] (setting [16]) was 0.499 (inactive) and 0.396 (inactive); in test [8] (setting [17]), 0.874 and 1.08; in test [11], -0.03 (inactive) and 0.39 (inactive). For the same compound, the remaining NAD in [9] is 10 nM (inactive). For the same compound, the luciferase signal in [10] was 36 AU (inactive).

Take `C#C[C@]1(O)CC[C@H]2[C@@H]3CCC4=CC(=O)CC[C@@H]4[C@H]3CC[C@@]21C`: the survival in test [1] was 14.7 (inactive). The fluorescence ratio in [3] was 0.96 (inactive). The inhibition was 1.36% (inactive) in test [4] and -1.74% (inactive) in [5]. Further, the fold change in test [7] (setting [12]) was 0.992 (inactive) and 0.97 (inactive) and 0.797 (inactive); in test [7] (setting [13]), 3.48 and 0.712 and 1.56. Besides, the cell count was 9410 and 9190 and 8090 in [7] (setting [14]); 9490 and 9470 and 10100 in test [7] (setting [15]). Further, the z-score in [8] (setting [16]) is 0.108 (inactive) and 0.243 (inactive); in test [8] (setting [17]), 0.0145 and -0.237; in test [11], -0.71 (inactive) and 0.54 (inactive). Moreover, the remaining NAD in test [9] is 10 nM (inactive). The luciferase signal in test [10] is 48 AU (inactive).

Turning to `C[C@]12CC[C@@H]3c4ccc(O)cc4CC[C@H]3[C@@H]1CC[C@@H]2O`, the survival in test [1] is 11.2 (inactive). In addition, the fluorescence ratio in test [3] was 1 (inactive). For the same compound, the inhibition in [4] is 2.77% (inactive); in test [5], -7.69% (inactive). Also, the call in test [6] was inactive. Besides, the z-score was 1.01 (inactive) and 0.292 (inactive) in test [8] (setting [16]); -0.193 and 1.1 in test [8] (setting [17]); 0.115 (inactive) and -0.055 (inactive) in test [11]. Further, the remaining NAD in test [9] was 10 nM (inactive). Also, the luciferase signal in test [10] is 184 AU (inactive).

The record behind these values is PubChem BioAssay.
